Read-out in one test: Decorin, DCN (gene 1634)
In words: BSK_MyoF_Decorin: BioMAP Diversity Plus: MyoF Assay for Decorin Biomarker Activity (AID 2284265). The settings on record: primary human lung fibroblasts. Put shortly: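 Human lung fibroblast cultures were dosed for 24 h, and decorin was then measured by ELISA. Parallel cultures were stained with sulforhodamine B for total protein as a cytotoxicity check. Gain of signal was fitted relative to DMSO.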

Read-out in test [1]: KRT18 (gene 3875)
In words: BSK_BF4T_Keratin818: BioMAP Diversity Plus: BF4T Assay for Keratin 818 Biomarker Activity (AID 2284266). Conditions: primary human bronchial epithelial cells with fibroblasts. A digest of the protocol: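 Keratin 8/18 levels quantified by ELISA after 24 h chemical treatment of bronchial epithelial cell/dermal fibroblast co-cultures, fitted in positive direction relative to DMSO. Parallel SRB staining tracks overt cytotoxicity.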

The nature of test [2]: BSK_MyoF_SRB: Viability Assessment in the BioMAP Diversity Plus: MyoF Assay (AID 2284267).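 Also: total protein by SRB absorbance in parallel cultures as cytotoxicity measure; cells assessed 24 h after compound addition.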 The settings on record: primary human lung fibroblasts. A digest of the protocol:
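In this viability endpoint, fibroblasts from human lung are treated for 24 h, TCA-fixed, SRB-stained (0.1%) and read at 560 nm. Gain of signal relative to DMSO defines activity.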

Read-out in test [3]: Matrix Metallopeptidase 1 (MMP1), MMP1 (gene 4312)
In words: BSK_MyoF_MMP1: BioMAP Diversity Plus: MyoF Assay for Matrix Metallopeptidase 1 (MMP1) Biomarker Activity (AID 2284268). The settings on record: primary human lung fibroblasts. A digest of the protocol:
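Human lung fibroblast primary cells; MMP1 measured by ELISA 24 h after dosing, fitted in the positive direction relative to DMSO. Parallel SRB staining (0.1%, after 10% TCA fixation, 560 nm) assesses overt cytotoxicity.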

Read-out in test [4]: TIMP metallopeptidase inhibitor 1 (TIMP1), TIMP1 (gene 7076)
Description: BSK_MyoF_TIMP1: BioMAP Diversity Plus: MyoF Assay for TIMP metallopeptidase inhibitor 1 (TIMP1) Biomarker Activity (AID 2284269). Conditions: primary human lung fibroblasts. A digest of the protocol:
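Fibroblasts from human lung are dosed with chemical, cultured 24 h, and assayed for TIMP-1 by ELISA. Increases over the DMSO baseline are scored, with SRB total-protein staining run in parallel for cytotoxicity.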

Read-out in test [5]: Matrix Metallopeptidase 1 (MMP1), MMP1 (gene 4312)
In words: BSK_BF4T_MMP1: BioMAP Diversity Plus: BF4T Assay for Matrix Metallopeptidase 1 (MMP1) Biomarker Activity (AID 2284270). Conditions: primary human bronchial epithelial cells with fibroblasts. A digest of the protocol: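 MMP-1 quantified by ELISA in primary human bronchial epithelial/dermal fibroblast co-cultures, 24 hours post-dosing, with DMSO as baseline; parallel sulforhodamine B staining (560 nm) tracks overt cytotoxicity.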

Read-out in test [6]: Matrix Metallopeptidase 3 (MMP3), MMP3 (gene 4314)
In words: BSK_BF4T_MMP3: BioMAP Diversity Plus: BF4T Assay for Matrix Metallopeptidase 3 (MMP3) Biomarker Activity (AID 2284271). The settings on record: primary human bronchial epithelial cells with fibroblasts. A digest of the protocol: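 MMP-3 level read by ELISA after 24 h chemical exposure of bronchial epithelial cell/dermal fibroblast co-cultures, fitted upward relative to DMSO. Parallel cultures stained with 0.1% SRB after TCA fixation gauge overt cytotoxicity.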

Read-out in test [7]: Tissue plasminogen activator (tPA), PLAT (gene 5327)
In words: BSK_BF4T_tPA: BioMAP Diversity Plus: BF4T Assay for Tissue plasminogen activator (tPA) Biomarker Activity (AID 2284272). Conditions: primary human bronchial epithelial cells with fibroblasts. A digest of the protocol: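 tPA level quantified by ELISA at 24 h post-treatment in bronchial epithelial/dermal fibroblast co-cultures, gain of signal scored against DMSO baseline. Parallel cultures stained with 0.1% SRB (560 nm) to flag overt cytotoxicity.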

Read-out in test [8]: Plasminogen Activator Inhibitor-1 (PAI1), SERPINE1 (gene 5054)
In words: BSK_BF4T_PAI1: BioMAP Diversity Plus: BF4T Assay for Plasminogen Activator Inhibitor-1 (PAI1) Biomarker Activity (AID 2284273). The settings on record: primary human bronchial epithelial cells with fibroblasts. Put shortly:
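PAI-1 levels quantified by ELISA 24 h post-dosing in bronchial epithelial cell plus dermal fibroblast cultures. Signal gain referenced to DMSO baseline. Sulforhodamine B total-protein staining of parallel wells checked cytotoxicity.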

Read-out in test [9]: urokinase Plasminogen Activator (uPA), PLAU (gene 5328)
In words: BSK_BF4T_uPA: BioMAP Diversity Plus: BF4T Assay for urokinase Plasminogen Activator (uPA) Biomarker Activity (AID 2284275). Conditions: primary human bronchial epithelial cells with fibroblasts. A digest of the protocol:
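uPA levels measured by ELISA at 24 hours in BF4T cultures (bronchial epithelial cells plus dermal fibroblasts) and compared with DMSO; cytotoxicity tracked in parallel cultures by sulforhodamine B staining.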

Read-out in test [10]: Matrix Metallopeptidase 9 (MMP9), MMP9 (gene 4318)
Description: BSK_BF4T_MMP9: BioMAP Diversity Plus: BF4T Assay for Matrix Metallopeptidase 9 (MMP9) Biomarker Activity (AID 2284276). Conditions: primary human bronchial epithelial cells with fibroblasts. Put shortly:
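MMP-9 levels were measured by ELISA after 24 h exposure of bronchial epithelial cell/dermal fibroblast co-cultures, with DMSO as baseline. Parallel cultures were stained with 0.1% SRB after TCA fixation, read at 560 nm, to flag overt cytotoxicity.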

Read-out in test [11]: Intercellular Adhesion Molecule 1 (ICAM1), ICAM1 (gene 3383)
Description: BSK_BE3C_ICAM1: BioMAP Diversity Plus: BE3C Assay for Intercellular Adhesion Molecule 1 (ICAM1) Biomarker Activity (AID 2284278).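 Also: cell-surface ICAM-1 protein level quantified by ELISA.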 Conditions: primary human bronchial epithelial cells. Put shortly: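 hu bronchial epithelial primary cells, 24 h cpd exposure, ICAM-1 ELISA; gain-of-signal fit vs DMSO baseline.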

Read-out in test [12]: Interleukin-8 (IL8), CXCL8 (gene 3576)
Description: BSK_BE3C_IL8: BioMAP Diversity Plus: BE3C Assay for Interleukin-8 (IL8) Biomarker Activity (AID 2284280). The settings on record: primary human bronchial epithelial cells. A digest of the protocol: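 Primary human bronchial epithelial cells (BE3C system) were exposed to test chemical for 24 h, and IL-8 levels were then measured by ELISA. Activity was fitted in the positive (gain-of-signal) direction against a DMSO negative-control baseline.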

Read-out in test [13]: Epidermal growth factor receptor (EGFR), EGFR (gene 1956)
In words: BSK_BE3C_EGFR: BioMAP Diversity Plus: BE3C Assay for Epidermal growth factor receptor (EGFR) Biomarker Activity (AID 2284281). The settings on record: primary human bronchial epithelial cells. Put shortly:
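Human primary bronchial epithelial cells were exposed to compound for 24 h, and cell-surface EGFR was then quantified by ELISA. Activity was fitted in the positive direction against the DMSO vehicle baseline.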

Read-out in test [14]: KRT18 (gene 3875)
In words: BSK_BE3C_Keratin818: BioMAP Diversity Plus: BE3C Assay for Keratin 818 Biomarker Activity (AID 2284282). The settings on record: primary human bronchial epithelial cells. A digest of the protocol: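 In this multiplexed primary-cell system, bronchial epithelial cells were dosed and harvested at 24 h. Keratin 8/18 was determined by ELISA and analysed for increases over DMSO controls.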

Read-out in test [15]: Matrix Metallopeptidase 9 (MMP9), MMP9 (gene 4318)
Description: BSK_BE3C_MMP9: BioMAP Diversity Plus: BE3C Assay for Matrix Metallopeptidase 9 (MMP9) Biomarker Activity (AID 2284283). Conditions: primary human bronchial epithelial cells. Put shortly:
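Human primary bronchial epithelial cells exposed 24 h to compound. MMP9 quantified by ELISA. SRB total-protein staining of parallel cultures assesses cytotoxicity. Positive-direction fit relative to DMSO.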

Read-out in test [16]: Plasminogen activator inhibitor-1 (PAI1), SERPINE1 (gene 5054)
In words: BSK_CASM3C_PAI1: BioMAP Diversity Plus: CASM3C Assay for Plasminogen activator inhibitor-1 (PAI1) Biomarker Activity (AID 2284284). Conditions: primary human coronary artery smooth muscle cells.

Test [17] can be described thus: BSK_BF4T_SRB: Viability Assessment in the BioMAP Diversity Plus: BF4T Assay (AID 2284274). The settings on record: primary human bronchial epithelial cells with fibroblasts. A digest of the protocol:
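Cytotoxicity measured as total protein: cells fixed with 10% TCA, stained with 0.1% SRB, read at 560 nm. Bronchial epithelial/dermal fibroblast co-culture, 24 h after dosing, with positive-direction fitting relative to DMSO.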

Read-out in test [18]: Interferon-inducible T-cell alpha chemoattractant (ITAC), CXCL11 (gene 6373)
In words: BSK_BE3C_ITAC: BioMAP Diversity Plus: BE3C Assay for Interferon-inducible T-cell alpha chemoattractant (ITAC) Biomarker Activity (AID 2284279). Conditions: primary human bronchial epithelial cells. Put shortly:
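BE3C cells (human primary bronchial epithelium), 24 h compound exposure, I-TAC by ELISA, DMSO = negative control/baseline, positive fitting direction.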

Each structure is given as a SMILES string. Several values for one entry are separate records, joined by “and”; a condition that tells them apart may be missing. Identical values can stand only once. A structure can be active in one record and inactive in another. Activity calls are given as the source filed them. The calls were made as follows: active = hit-call score of the fitted dose curve at least 0.9, where 1 is the maximum; inactive = score below 0.9.

For the molecule `FC(F)(F)C(F)(F)C(F)(F)C(F)(F)C(F)(F)C(F)(F)CC1CO1` (configuration not stated), the outcome in the test with Decorin, DCN (gene 1634) was “inactive”; in the test with KRT18 (gene 3875) [1] it was “inactive”; in [2] it was “inactive”; in test [3] it was “inactive”; in [4], “inactive”; in test [5] it was “inactive”. In addition, the result in test [6], in [7], in [8], in [9], in [10] and in test [11] was inactive. Besides, the result (in [12]; in test [13]; with KRT18 (gene 3875) [14]; in [15]; in test [16]) was inactive.
As to `C=CC(F)(F)C(F)(F)C(F)(F)C(F)(F)C(F)(F)C(F)(F)C(F)(F)C(F)(F)F`, the outcome is “inactive” in the test with Decorin, DCN (gene 1634); “inactive” with KRT18 (gene 3875) [1]; “inactive” in test [2]; “inactive” in [3]; “inactive” in [4]; “inactive” in test [6]. Moreover, the result in test [7], in [17], in test [10], in test [11], in test [12] and in [13] was inactive. The outcome (in the test with KRT18 (gene 3875) [14]; in test [15]; in test [16]) was inactive.
In the case of `FC(F)(F)C(F)(F)CNCC(F)(F)C(F)(F)F`, the outcome with Decorin, DCN (gene 1634) was “inactive”; in the test with KRT18 (gene 3875) [1], “inactive”; in test [2], “inactive”; in test [3] it was “inactive”; in [4] it was “inactive”; in test [5] it was “inactive”. The result in [6], in test [7], in test [9], in [10], in [11] and in test [18] was inactive. In addition, the result (in test [12]; in [13]; with KRT18 (gene 3875) [14]; in [15]; in test [16]) was inactive.
As usually defined, the AC50 is the midpoint of the concentration-response curve, whichever way the signal moves. `O=C(O)C=C(C(F)(F)F)C(F)(F)F`: the outcome in the test with Decorin, DCN (gene 1634) was “inactive”; in the test with KRT18 (gene 3875) [1], “inactive”; in test [2] it was “inactive”; in [3], “inactive”; in [4], “inactive”; in [5], “inactive”. For the same molecule, the result in test [6], in test [8], in [10], in [11], in [12] and in [13] was inactive. The result (with KRT18 (gene 3875) [14]; in [15]; in test [16]) was inactive. Further, the AC50 in test [7] is 8.23 µM (active) and 1.27 µM (active); in test [15], 10.8 µM (active).
As to `OCC(F)(F)C(F)(F)C(F)(F)F`, the outcome with Decorin, DCN (gene 1634) is “inactive”; in the test with KRT18 (gene 3875) [1] it was “inactive”; in test [2], “inactive”; in test [3] it was “inactive”; in test [4] it was “inactive”; in test [6], “inactive”. The outcome in test [7], in test [8], in [9], in [10], in test [11] and in [12] was inactive. Besides, the result (in test [13]; with KRT18 (gene 3875) [14]; in test [15]; in [16]) was inactive.
In the case of `C=CC(=O)OCC(F)(F)C(F)(F)C(F)(F)C(F)(F)C(F)(F)C(F)(F)C(F)(F)F`, the outcome with Decorin, DCN (gene 1634) was “inactive”; in the test with KRT18 (gene 3875) [1] it was “inactive”; in [2], “inactive”; in [3] it was “inactive”; in test [4], “inactive”; in [6], “inactive”. For the same molecule, the outcome in [7], in test [8], in test [10], in test [11], in test [12] and in [13] was inactive. Further, the result (in the test with KRT18 (gene 3875) [14]; in test [15]; in test [16]) was inactive.
